MARV entry inh – Marburg virus entry inhibition; Marburg virus pseudotyped entry inhibition, cell reporter; Potency, µM (top dose mostly 37.8 µM), actives largely listed as inhibitors; 300,000 compounds, 1.8% hits; calls by dose curve; tested in HEK293 cells
Lassa entry inh – Lassa virus entry inhibition; 300,000 compounds, 1.2% hits; AID 540256; Potency, µM (highest dose often 37.9 µM), hits mostly inhibitors; Lassa virus pseudotype entry inhibition, cell reporter; calls by dose curve; tested in HEK293 cells; further: nearly all actives have a fitted effect of over 50% in size
VACV mCherry inh – vaccinia inhibition (mCherry reporter); Vaccinia virus mCherry reporter infection, fluorescence; Potency, µM (highest dose often 36.5 µM), usual class: inhibitors; 310,000 compounds, 0.63% hits; AID 720579; calls by dose curve; tested in A549 cells; further: nearly all actives have a fitted effect of over 35% in size
HCMV antiviral – blocks human cytomegalovirus replication; HFF cells, HCMV-luciferase reporter, 72 h; active compounds read low; activity change, negative = inhibition, % at 57.5 µM; 410,000 compounds, 4.5% hits; in the data active means activity change below about -60%; inconclusive means no clear call, values can overlap the other calls; inactive means above about -39%
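Luciferase read-out from HCMV-luciferase-infected HFFs (MOI 1 PFU/cell) 72 h post infection at 37C; compounds added after 16 h cell attachment; activity normalized between buffer-only basal and Salinomycin (10uM) inhibitor controls.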
HCV inhibitor – blocks hepatitis C virus | 340,000 compounds, 3.4% hits | Huh7.5.1 HCVcc-Cre infection, luciferase reporter, 44 h | Potency, µM (series often up to 41.8 µM), usual class: inhibitors; active means well fitted inhibition curve with a large enough effect; inconclusive means small, poorly fitted or top-dose-only effect, or another doubt; inactive means no such curve, though single readings can be large or run the other way
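A cell-based infection assay in which seeded cells (1,000 per well) receive test compound after 4 h, are inoculated with HCVcc-Cre at approximately 0.5 moi, and are incubated 44 h before luminescence detection.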
Vaccinia Venus – vaccinia inhibition (Venus reporter); Vaccinia virus Venus reporter expression, fluorescence; Potency, µM (highest dose often 36.5 µM), usual class: inhibitors; 330,000 compounds, 0.46% hits; AID 720580; calls by dose curve; tested in A549 cells; further: nearly all actives have a fitted effect of over 30% in size
A number is an active result; - = inactive; ? = inconclusive; . = not tested or not shown; + = active, no number; ! = not active in a repeat; [ ] = another dose, or the depositor's remark. Most compounds without a hit are left out; they make up all but 7.8% or so of the library.

SMILES | MARV entry inh | Lassa entry inh | VACV mCherry inh | HCMV antiviral | HCV inhibitor | Vaccinia Venus
C[C@H](CO)N1C[C@H](C)[C@@H](CN(C)Cc2ccc(Cl)c(Cl)c2)Oc2c(NC(=O)Cc3ccccc3)cccc2C1=O | . | . | 5.6µM | - | - | ?
COc1ccc(-c2nc3sc(CCNC(=O)c4ccco4)c(C)n3n2)cc1 | . | - | - | - | . | -
Cc1ccc(C)c(S(=O)(=O)c2nnn3c2nc(NC(C)C)c2sccc23)c1 | . | - | - | -70 | . | ?
COc1ccc(CNCCc2c(C)[nH]c3ccc(OC(F)(F)F)cc23)c(OC)c1 | 6.3µM | ? | ? | -66 | 18µM | -
CCOc1ccccc1NC(=O)Cn1nnc(-c2ccc(OCC)c(OCC)c2)n1 | ? | ? | ? | - | 8.9µM | ?
Cc1cc(=O)n2c3ccccc3n(CC(O)CN3CCCCC3)c2c1C#N (centres undefined) | ? | - | - | -87.3 | ? | -
CC(=O)Nc1cccc(C(=O)/C=C/c2ccc(/C=C/C(=O)c3cccc(NC(C)=O)c3)cc2)c1 | . | . | . | -88 | ? | .
COc1cc(C(=O)N/N=C/c2ccc(OC)c(CN3CCN(c4ccc(F)cc4)CC3)c2)ccc1O | ? | - | . | - | 25µM | .
Cn1nc(C(C)(C)C)cc1C(=O)NCc1ccc(N2CCCC2=O)cc1 | ? | - | . | -100 | ? | .
COc1ccc(C(C[N+](=O)[O-])c2c(-c3ccccc3)cc3ccccn23)c(OC)c1 (centres undefined) | - | - | - | -71.3 | - | -
Cc1ccc2nc(/C(C#N)=C\c3ccc(Oc4ccc([N+](=O)[O-])cn4)cc3)[nH]c2c1 | - | - | - | - | ? | -
CCOC(=O)C1=C(C)NC(=O)NC1c1ccc2c(c1)OCO2 (centres undefined) | - | - | - | - | - | -
COc1ccc(CNC(=O)C(c2ccncc2)N(C(=O)Cc2cccs2)c2ccccc2)cc1 (centres undefined) | ? | - | - | - | - | -
Cc1cc2nc3c(=O)n(C)c(=O)n(C)c3nc2cc1N=CN(C)C | - | - | - | - | . | -
CN(C)C=NC(=O)c1cc(C(=O)c2ccc(F)cc2)c[nH]1 | - | - | - | - | - | -
C=Cc1ccc(Cn2c(C(=O)O)c(CNCc3ccccc3)c3ccc(OC)cc32)cc1 | . | - | - | ? | . | -
CC(=NCCc1c(C)[nH]c2ccc(C)cc12)C1=C(O)CC(c2ccccc2)CC1=O (centres undefined) | ? | ? | ? | - | ? | ?
O=C(c1ccc2c(c1)N(Cc1ccccc1F)C(=O)c1ccccc1S2=O)N1CCCCC1 (centres undefined) | - | - | - | - | . | -
Cc1c(C(=O)NCCC2=CCCCC2)oc2ccc(S(=O)(=O)N3CCOCC3)cc12 | ? | 8.2µM | . | -68.9 | 10µM | .
COc1cccc(-c2n[nH]c3ccnc(-c4cccc(C(C)=O)c4)c23)c1 | . | . | . | - | . | .
CNC(=S)N(CCc1c(C)[nH]c2ccc(C)cc12)Cc1cccs1 | . | . | . | - | 10µM | .
COc1ccc2c(c1)c(/C=C/c1cc[n+](C)cc1)cn2C | . | . | ? | -98 | - | -
COC(=O)C1=C(C)N(Cc2cccc(C(F)(F)F)c2)C(=NCc2ccc(C(F)(F)F)cc2)NC1c1ccc(C(F)(F)F)cc1 (centres undefined) | . | . | . | -101 | . | .
COC(=O)c1ccccc1C[C@]1(C(=O)OC)C=C[C@H](C)[C@@H](c2ccccc2)N1C(=O)C(F)(F)F | - | ? | . | . | . | .
CCOC(=O)N1CCN(S(=O)(=O)c2ccc(C)cc2)C1c1ccccc1 (centres undefined) | - | - | - | - | - | -
SMILES | MARV entry inh | Lassa entry inh | VACV mCherry inh | HCMV antiviral | HCV inhibitor | Vaccinia Venus
CC(=O)Nc1c(C)nn(-c2ccccc2)c1N1CCC(C(=O)Nc2ccc(F)cc2Cl)CC1 | . | - | -[7.34 µM] | - | . | -[7.34 µM]
Cc1cc(Cl)c2oc(C(=O)NC3CCC(O)CC3)c(C)c2c1 (centres undefined) | . | . | . | - | 14µM | .
Cc1cccc(-n2ncc3c2CCCC3NC(=O)CN2CCOC2=O)c1C (centres undefined) | . | . | . | - | - | .
CCc1cccc(NC(=O)Cn2c(=O)n(CCC(=O)NCc3ccccc3Cl)c(=O)c3sccc32)c1 | - | - | - | - | . | -
COc1ccc(-c2cccc(CCC(=O)N3CCN(c4cc(C)ccc4C)CC3)c2)cc1 | . | . | - | ? | ? | -
Cc1ccc2c(c1)-c1ncc(C(=O)c3cc(Br)ccc3O)cc1CO2 | - | - | - | -90! | . | -
Cc1cnc(C)c(Nc2nc(C(N)Cc3ccccc3)cs2)n1 (centres undefined) | . | . | - | - | . | -
CN(C)c1ccc(/C=C/c2ccnc3ccccc23)cc1 | . | . | - | . | . | -
CCN(CC(=O)NCc1cccs1)C(=O)CCOc1ccccc1C | - | - | - | -97 | - | -
COc1ccc(C2CC(=O)c3cc(-c4nc(-c5ccc(C)cc5)cs4)c(=O)[nH]c3C2)cc1 (centres undefined) | - | - | - | - | . | -
Cc1nc2ccn(Cc3ccco3)c(=O)c2cc1C(=O)NCc1ccccc1F | . | ? | - | -64 | . | -
Cc1cccc(Nc2nc(C)nc3c2oc2ccccc23)c1 | . | . | . | - | 12.6µM | .
Clc1cc2c(cc1/C=N/Nc1nc(N3CCOCC3)nc(N3CCOCC3)n1)OCO2 | - | - | - | - | ? | -
CN(CC(=O)Nc1ccc(Cl)cc1)c1ccc(S(=O)(=O)N2CCCCC2)cc1[N+](=O)[O-] | ? | ? | - | -68 | 13µM | ?
CCCCOc1ccc(C(O)C(CN2CCOCC2)c2ccccc2)cc1 (centres undefined) | . | . | -[7.34 µM] | ? | - | -[7.34 µM]
CCOC(=O)C1CCN(C(=O)c2c(C)nn(-c3ccc(F)cc3)c2-n2cccc2)CC1 | . | - | - | - | . | -
COCCn1c(C)cc(C(=O)COC(=O)c2ccc(S(=O)(=O)N(C)C)cc2)c1C | - | - | - | -87.6 | - | -
Cc1ccc(O)c(C(=O)c2cnc3c(c2)COc2ccc(C)cc2-3)c1 | ? | - | . | - | ? | -
CCn1c2c(c(=O)n3ncc(C(=O)Nc4cc(Cl)ccc4OC)c13)CN(Cc1ccc(OC)cc1)CC2 | . | - | - | - | . | -
Cc1ccc(/C=N/NC(=O)c2n[nH]c3c2CCCC3)cc1 | ? | ? | - | -74.8 | - | ?
COc1ccc(-c2[nH]ncc2CN2CCOc3c(cc(-c4cccc(OC)n4)cc3OC)C2)cc1 | . | . | - | . | . | -
S=C(NCc1ccco1)N1CCN(c2nc(-c3ccc(Cl)cc3)cs2)CC1 | ? | ? | - | -74 | ? | -
CN(C(=O)c1cnc(N2CCN(c3ncccn3)CC2)c2ccccc12)c1ccc(Cl)cc1 | ? | ? | - | ? | ? | -
O=C(COC(=O)c1cccc(F)c1)Nc1ccc(Cl)cn1 | . | . | . | -99 | - | .
CC1CCN(S(=O)(=O)c2ccc3nc(NCc4ccccc4)ccc3c2)CC1 | . | ? | - | - | . | -
O=c1c(N2CCc3ccccc3C2)csc2ccc(F)cc12 | . | - | - | - | . | -
O=C(C[n+]1cc(-c2ccc(Cl)cc2)n2c1CCC2)Nc1nc(-c2ccc(F)cc2)cs1 | - | . | . | -63 | 10µM | .
O=C(Nc1ccc(N2CCN(C(=O)c3ccccc3)CC2)c(Cl)c1)c1ccco1 | ? | ? | - | - | 10µM | ?
CCOC(=O)[C@]12Cc3c(cc(OC)c(OC)c3OC)[C@H]1N(C1CCCCC1)C(=O)c1cc(OC)ccc12 | . | . | ? | -99 | . | ?
CCOc1ccc2c(c1)C(c1cccs1)=NNC(c1cccnc1)=N2 | - | - | - | -71 | - | -
